Bioassay records as filed in PubChem BioAssay.
Rango release inh: prevents RanGTP from dissociating the Rango-importin beta complex; O95149+P62826; Biochemical FRET Rango-importin beta, RanGTP-induced dissociation; Potency, µM (top dose mostly 46.1 µM); actives 0.071% (n = 340,000); calls by dose curve; also: nearly all actives have a fitted effect of over 45% in size
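Compounds preincubate 5 min with complex of recombinant Rango and importin beta in PBS with 1 mM DTT. Ran (0.6 uM) loaded with 2 mM GTP plus 0.2 uM RCC1 starts dissociation; FRET is recorded 45 min later.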
Tb PGK inh: blocks T. brucei phosphoglycerate kinase; PGK/GAPDH coupled, Kinase-Glo luminescence, 60 min; P07378; AID 602233; Potency, µM (series often up to 57.5 µM), most hits filed as inhibitors; actives 0.043% (n = 380,000); also: nearly all actives have a fitted effect of over 60% in size
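Recombinant glycosomal PGK reaction used 1,3-bisphosphoglycerate generated in-well by GAPDH (100nM final) in 100mM TEA pH 7.6, 5mM MgCl2, 0.01% Tween-20. After 60 minutes at room temperature, ATP was read by Kinase-Glo Plus luminescence end-point.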
ELG1 DNA repair: inhibitors of ELG1-dependent DNA repair in HEK293T cells; AID 504467; actives 2.3% (n = 330,000); HEK293T ELG1-luciferase reporter, luminescence, 16 h; DNA damage induced by 5-fluorouridine; Potency, µM (series often up to 46.1 µM), hits mostly inhibitors; also: nearly all actives have a fitted effect of over 55% in size
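Reporter activity after DNA damage by 5-fluorouridine is monitored. Compound-treated cells incubate 16 hr at 37 °C, then ONE-Glo is added for 30 min before luminescence reading.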
PKM2 act: PKM2 (human) enzyme activation. actives 0.34% (n = 260,000). Potency, µM (top dose mostly 57.5 µM), hits mostly activators. P14618. purified PKM2, Kinase-Glo ATP luminescence, activation; response scale: 0% is enzyme alone, no compound; also: nearly all actives have a fitted effect of over 55% in size
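Purified hPK-M2 (>95%) run at intermediate activity with 0.1 mM ADP and 0.5 mM PEP in 50 mM imidazole pH 7.2, KCl, MgCl2; 1 h room temperature. ATP formed read by Kinase-Glo luminescence; normalized to uninhibited and no-enzyme controls.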
Tb PFK inh: inhibitors of T. brucei phosphofructokinase | O15648 | T. brucei PFK, ADP-Glo luminescence | Potency, µM (highest dose often 57.5 µM), usual class: inhibitors | actives 0.17% (n = 330,000) | AID 485367; also: nearly all actives have a fitted effect of over 60% in size
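Compounds were pin-transferred as a titration series up to 57 uM into substrate buffer (0.5 mM F6P, 0.1 mM ATP, pH 8.0), then 1.25 nM PFK was added and reactions ran 45 min before ADP-Glo detection.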
Rango-impB inh: Rango-importin beta binding inhibition | Q14974 | Rango CFP/YFP FRET sensor + importin beta, 45 min | Potency, µM (top dose mostly 92.2 µM) | actives 0.031% (n = 340,000); calls by dose curve; also: nearly all actives have a fitted effect of over 15% in size
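FRET biosensor (snurportin 1 IBB flanked by EYFP and cerulean), 50 nM, with compound 5 min, then 0.125 microM importin beta in PBS, 1 mM DTT, 0.02% Tween-20, 0.1% BSA. CFP/YFP ratio read after 45 min at room temperature; pre-read flags interference.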
ELG1 FLuc counter: luciferase inhibition in cell-free luciferin readout for ELG1 hits | shares compounds with ELG1 DNA repair | cell-free firefly luciferase luminescence counter-screen, ViewLux | Potency, µM (titrated, usually from 46.1 µM), actives largely listed as inhibitors | actives 3% (n = 350)
ELG1-Luc inh: inhibits ELG1-dependent DNA repair in HEK293T cells, confirmed; shares compounds with ELG1 DNA repair; HEK293T ELG1-luciferase levels, luminescence; cells co-treated with 5-fluorouridine; Potency, µM (top dose mostly 46.1 µM), usual class: inhibitors; actives 68% (n = 670); AID 624248; also: nearly all actives have a fitted effect of over 55% in size
Target sequence (Q96QE3 whole entry, looked up): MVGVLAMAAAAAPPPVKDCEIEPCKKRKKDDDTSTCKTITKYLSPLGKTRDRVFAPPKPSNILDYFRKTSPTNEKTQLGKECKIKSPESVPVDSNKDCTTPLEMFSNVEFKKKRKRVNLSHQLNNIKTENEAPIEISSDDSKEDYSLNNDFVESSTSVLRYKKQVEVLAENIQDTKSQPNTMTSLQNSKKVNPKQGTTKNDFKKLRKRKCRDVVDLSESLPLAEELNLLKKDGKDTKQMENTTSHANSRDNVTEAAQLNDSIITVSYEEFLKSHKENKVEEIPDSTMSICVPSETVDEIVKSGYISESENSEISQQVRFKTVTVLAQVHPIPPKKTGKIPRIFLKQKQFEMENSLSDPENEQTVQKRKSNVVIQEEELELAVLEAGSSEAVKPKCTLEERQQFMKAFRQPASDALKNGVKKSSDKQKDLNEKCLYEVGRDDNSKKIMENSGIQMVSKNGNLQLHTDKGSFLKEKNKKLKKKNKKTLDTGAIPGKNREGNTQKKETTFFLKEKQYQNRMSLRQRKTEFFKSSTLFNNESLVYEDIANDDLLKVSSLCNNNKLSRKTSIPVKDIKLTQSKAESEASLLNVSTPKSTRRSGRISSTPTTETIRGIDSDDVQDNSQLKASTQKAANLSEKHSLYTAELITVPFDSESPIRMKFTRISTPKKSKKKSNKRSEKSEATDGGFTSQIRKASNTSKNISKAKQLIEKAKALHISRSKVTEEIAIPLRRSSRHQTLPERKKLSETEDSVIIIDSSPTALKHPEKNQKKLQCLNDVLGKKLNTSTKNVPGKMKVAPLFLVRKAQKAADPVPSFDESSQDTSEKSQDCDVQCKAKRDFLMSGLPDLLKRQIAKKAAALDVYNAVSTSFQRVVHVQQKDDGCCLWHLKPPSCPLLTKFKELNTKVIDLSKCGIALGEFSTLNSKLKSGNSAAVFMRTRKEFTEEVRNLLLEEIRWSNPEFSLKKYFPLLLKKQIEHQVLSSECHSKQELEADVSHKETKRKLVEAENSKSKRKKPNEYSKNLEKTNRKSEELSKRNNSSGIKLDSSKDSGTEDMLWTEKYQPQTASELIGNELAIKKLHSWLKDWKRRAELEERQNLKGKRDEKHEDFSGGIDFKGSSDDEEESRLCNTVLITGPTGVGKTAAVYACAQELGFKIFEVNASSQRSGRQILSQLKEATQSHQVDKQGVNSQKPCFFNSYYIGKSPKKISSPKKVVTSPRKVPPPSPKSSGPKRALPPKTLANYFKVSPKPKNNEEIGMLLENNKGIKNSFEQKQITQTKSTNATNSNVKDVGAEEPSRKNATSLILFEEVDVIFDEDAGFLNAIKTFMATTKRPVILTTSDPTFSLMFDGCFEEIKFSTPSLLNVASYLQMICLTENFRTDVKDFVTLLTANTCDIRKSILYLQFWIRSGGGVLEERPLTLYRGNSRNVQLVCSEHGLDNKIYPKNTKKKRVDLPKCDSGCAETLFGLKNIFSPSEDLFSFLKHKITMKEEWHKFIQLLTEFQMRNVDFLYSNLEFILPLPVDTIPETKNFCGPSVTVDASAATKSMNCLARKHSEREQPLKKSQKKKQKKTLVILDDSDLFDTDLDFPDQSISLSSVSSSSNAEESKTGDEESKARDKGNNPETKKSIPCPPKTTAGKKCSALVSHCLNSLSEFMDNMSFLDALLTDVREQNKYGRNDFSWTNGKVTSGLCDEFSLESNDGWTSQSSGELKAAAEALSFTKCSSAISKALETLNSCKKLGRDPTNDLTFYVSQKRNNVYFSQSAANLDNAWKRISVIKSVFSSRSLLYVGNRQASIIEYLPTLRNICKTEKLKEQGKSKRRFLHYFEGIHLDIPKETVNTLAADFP
ELG1-Luc MMS: MMS-stimulated human ELG1 repair inhibition, confirmed; shares compounds with ELG1 DNA repair; HEK293T luciferase-tagged ELG1 level, MMS stimulated; actives 53% (n = 670); Potency, µM (titrated, usually from 46.1 µM), actives largely listed as inhibitors; also: nearly all actives have a fitted effect of over 60% in size
ELG1 5FU viab: confirmation of ELG1 repair inhibitors: viability with 5FU | shares compounds with ELG1 DNA repair | cell viability with 5-FU, ELG1-dependent repair | Potency, µM (highest dose often 46.1 µM), hits mostly cytotoxic | 670 tested, under 10 active;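 also: ELG1-luc HEK293T cells cotreated with 5-fluorouridine at 10 µM final; viability measured 16 h after compound addition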
ELG1 MMS cell: confirmation of ELG1 repair inhibitors: viability with MMS; shares compounds with ELG1 DNA repair; AID 624251; actives 33% (n = 670); Potency, µM (highest dose often 46.1 µM), hits mostly cytotoxic; Cell viability with MMS, ELG1-dependent DNA repair;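 also: ELG1-luc HEK293T cells co-treated with 10 µM MMS; viability read 16 h after compound addition; nearly all actives have a fitted effect of over 60% in size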
Cell viab unstim: affects unstimulated cell viability, ELG1 hit counter-screen | Potency, µM (highest dose often 45.9 µM), most hits filed as cytotoxic | cell viability counter-screen, unstimulated, luminescence | shares compounds with ELG1 DNA repair | actives 8% (n = 900);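 also: compound exposure lasted 16 hours before reading; nearly all actives have a fitted effect of over 55% in size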
FLuc biochem: firefly luciferase inhibition counter-screen. AID 624253. Potency, µM (titrated, usually from 57.5 µM), usual class: inhibitors. purified firefly luciferase, luminescence counter-screen. shares compounds with ELG1 DNA repair. actives 10% (n = 350)
Numbers stand for hits. Hits are enriched below; roughly 2.4% of the tested compounds scored in any of these assays. Unless noted, calls follow the shape of the dose curve; as a rule, active = well fitted curve in the direction sought with a large enough effect; inconclusive = small, poorly fitted or top-dose-only effect, or another doubt; inactive = no such curve, though single readings can be large; an effect the other way counts as inactive or inconclusive.

Screening O=C(CN(CCc1ccccc1)S(=O)(=O)c1ccc(Cl)cc1)N/N=C/c1ccc2c(c1)OCO2 returned Rango release inh inactive, Tb PGK inh inactive, ELG1 DNA repair inactive, PKM2 act inactive, Tb PFK inh inactive and Rango-impB inh inactive.
Cc1ccc2c(c1)C/C(=C/c1ccc(N(C)C)cc1)C2=O was read as Cell viab unstim inactive.
CCCCN(C)S(=O)(=O)c1cc2c(cc1Br)CCN2C(=O)C1CC1 was read as Rango release inh inactive, Tb PGK inh inactive and Rango-impB inh inactive.
Screening Cc1cc(=O)oc2c(CN3CCCCC3)c(O)c(Cl)cc12 returned Rango release inh inconclusive, Tb PGK inh inactive, ELG1 DNA repair inactive, PKM2 act inactive, Tb PFK inh inactive and Rango-impB inh inconclusive.
COc1cc(-c2cc(C(=O)Nc3cccc(C(C)=O)c3)c3ccccc3n2)cc(OC)c1OC was read as Rango release inh inactive, Tb PGK inh inactive, ELG1 DNA repair 1.6µM, Tb PFK inh inactive, Rango-impB inh inactive, ELG1-Luc inh 0.71µM, ELG1-Luc MMS 11µM, ELG1 5FU viab inconclusive, ELG1 MMS cell inactive and Cell viab unstim inconclusive.
For Cc1ccc(C(C(=O)NC2CCCCC2)N(Cc2ccco2)C(=O)C2COc3ccccc3O2)o1 (stereo not drawn) the results were Rango release inh inactive, Tb PGK inh inactive, ELG1 DNA repair inconclusive, PKM2 act inactive, Tb PFK inh inactive and Rango-impB inh inactive.
Screening O=C(Nc1ccc(N2CCN(C(=O)c3ccccc3)CC2)cc1)c1cccs1 returned Rango release inh inactive, Tb PGK inh inactive, ELG1 DNA repair inconclusive, PKM2 act inactive, Tb PFK inh inactive and Rango-impB inh inactive.
Screening CC(=O)NC12CC3CC(C1)CC(C(=O)OCC(=O)c1cc(C)n(C)c1C)(C3)C2 returned Rango release inh inactive, Tb PGK inh inactive, ELG1 DNA repair inconclusive, Tb PFK inh inactive, Rango-impB inh inactive and Cell viab unstim inactive.
For COc1ccc(NC(=O)C2CCC(CNS(=O)(=O)c3cccc4nsnc34)CC2)cc1OC (stereo not drawn) the results were Tb PGK inh inactive.
O=C(CN1CCN(Cc2ccc3c(c2)OCO3)CC1)Nc1cc(S(=O)(=O)N2CCCC2)ccc1Cl was read as Rango release inh inactive, Tb PGK inh inactive, ELG1 DNA repair inconclusive, PKM2 act inactive, Tb PFK inh inactive and Rango-impB inh inactive.
Cc1ccc(S(=O)(=O)NC(=S)c2ccccc2)cc1 was read as Rango release inh inactive, Tb PGK inh inactive and Rango-impB inh inactive.
Screening O=C(Cc1ccc([N+](=O)[O-])cc1)c1c(O)cc(O)cc1O returned Rango release inh inactive, Tb PGK inh inactive, ELG1 DNA repair inactive, PKM2 act inconclusive, Tb PFK inh inactive and Rango-impB inh inactive.
For COc1ccc(-c2nnc(SCC(=O)Nc3nc4ccccc4s3)n2C)cc1 the results were Rango release inh inactive, Tb PGK inh inactive, ELG1 DNA repair inactive, PKM2 act inactive, Tb PFK inh inactive and Rango-impB inh inactive.
O=C(Nc1ccc(CSc2ccccc2)cc1)c1ccco1 was read as Rango release inh inactive, Tb PGK inh inactive, ELG1 DNA repair inconclusive, PKM2 act inactive, Tb PFK inh inactive and Rango-impB inh inactive.
`O=C(Nc1ccccc1)c1ccc(S(=O)(=O)N2CCCCC2)cc1` gave Rango release inh inactive, Tb PGK inh inactive, ELG1 DNA repair inactive, PKM2 act inactive, Tb PFK inh inactive and Rango-impB inh inactive.
Cc1nc2sc3c(=O)[nH]nnc3c2c(C)c1Br was read as Rango release inh inactive, Tb PGK inh inactive, ELG1 DNA repair inactive, Tb PFK inh inactive and Rango-impB inh inactive.
For O=C(COC(=O)c1ccc([N+](=O)[O-])s1)Nc1ncc(C(F)(F)F)cc1Cl the results were Rango release inh inactive, Tb PGK inh inactive, ELG1 DNA repair inactive, PKM2 act inactive, Tb PFK inh inactive and Rango-impB inh inconclusive.
Screening COc1ccc(CNC(=O)Cn2nc(C)c3c(C)n(-c4ccccc4)nc3c2=O)cc1OC returned Tb PGK inh inactive.
COc1cc(/C=C/C(=O)Nc2ccc3nc4n(c(=O)c3c2)CCCC4)cc(OC)c1OC was read as Rango release inh inactive, Tb PGK inh inactive, ELG1 DNA repair 4.6µM, PKM2 act inactive, Tb PFK inh inactive, Rango-impB inh inactive, ELG1-Luc inh 2.8µM, ELG1-Luc MMS 10µM, ELG1 5FU viab inconclusive, ELG1 MMS cell inactive and Cell viab unstim inactive.
For COC(=O)c1[nH]c2ccc(C)cc2c1NC(=O)C(C)N1CCN(C2CCCCC2)CC1 (stereo not drawn) the results were Rango release inh inactive, Tb PGK inh inactive, ELG1 DNA repair inactive, PKM2 act inactive, Tb PFK inh inactive, Rango-impB inh inactive, ELG1 FLuc counter inactive, ELG1-Luc inh 1.12µM, ELG1-Luc MMS inconclusive, ELG1 5FU viab inactive, ELG1 MMS cell inactive, Cell viab unstim inconclusive and FLuc biochem inactive.
